Source: PubChem BioAssay
Mot1-301 SUMO – blocks SUMOylation pathway, rescuing yeast Mot1-301 growth; S. cerevisiae Mot1-301 growth rescue, ATP luminescence, 38.5C; percent above DMSO median, 100 means doubled; growth rescue, % at 18.8 µM; 320,000 tested, 1% active; AID 2716;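 active = every valid replicate shows activation above 250% relative to neutral control wells; inactive = the rest, any valid replicate at or below 250%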;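 also: OY570 slx delta 5 strain wells were the positive control but not used for scaling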
NR3A LBD binder – modulates the human NR3A ligand-binding domain; NR3A LBD differential scanning fluorimetry, Tm shift; 0% = protein alone, 100% = glycine-bound protein; Tm shift relative to glycine control, % at 25 µM; 340,000 tested, 2.5% active;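 active = melting temperature shift of at least 10% of the positive control shift, at one fixed dose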
H9c2 protect – myocardial damage modulation in H9c2 cells; H9c2 cardiomyocytes, H2O2 injury protection, ATPLite, 2 h; protection from H2O2 cell death, % at 20 µM; 360,000 tested, 0.63% active; AID 588492;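 active = compounds giving at least 50% protection of heart cells from peroxide-induced death in the single-dose screen, raw or plate-pattern-corrected value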;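 also: 0% = DMSO wells with peroxide and 100% = DMSO wells without peroxide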
AHR activator – activators of human aryl hydrocarbon receptor; AHR-responsive luciferase reporter cells, luminescence; activation, % at 5 µM; 320,000 tested, 2.5% active; in the data active = activation above about 47%;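 also: 0% = vehicle wells and 100% = reference agonist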
NTR1 agonist – agonists of human neurotensin receptor NTR1 | NTR1-U2OS beta-arrestin-GFP spot imaging, agonist mode | activation, % at 20 µM | AID 493036 | 330,000 tested, 0.17% active | P30989;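 active = activation at or above 40% of the spot to cytoplasm intensity ratio, with at least 20 cells analyzed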;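 also: 0% = DMSO without peptide and 100% = 100 nM NTR1 peptide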
Target sequence (P30989 whole entry, looked up): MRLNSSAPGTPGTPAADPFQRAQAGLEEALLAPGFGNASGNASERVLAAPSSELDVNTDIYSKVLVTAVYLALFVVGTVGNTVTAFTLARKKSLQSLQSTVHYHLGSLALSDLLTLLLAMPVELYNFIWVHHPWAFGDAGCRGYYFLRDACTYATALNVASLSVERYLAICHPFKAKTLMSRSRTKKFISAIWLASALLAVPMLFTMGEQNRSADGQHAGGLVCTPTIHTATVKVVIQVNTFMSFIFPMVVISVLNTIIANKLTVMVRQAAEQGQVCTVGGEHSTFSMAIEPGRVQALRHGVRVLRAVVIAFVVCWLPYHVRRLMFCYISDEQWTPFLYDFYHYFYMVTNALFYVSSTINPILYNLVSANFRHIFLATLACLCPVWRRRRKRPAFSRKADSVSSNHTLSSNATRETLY
AI-2 QS modul – modulators of Vibrio harveyi AI-2 quorum sensing system; Vibrio harveyi JMH597 AI-2 luminescence/OD600 ratio, 9 h; active compounds read low; strain lacks LuxN and CqsS sensors; 0 = neutral-control median; activity change, % at 7.5 µM; 300,000 tested, 0.4% active; AID 2094; in the data active = activity change below about -75%, passing the limit was not always enough;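 also: luminescence divided by OD600 gain over 9 h not by final OD600 alone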
Numbers without * were called inactive; x = no result given. Rows were chosen to be rich in hits. Some 6.2% of all compounds tested hit in one or more screens of this group.

SMILES	Mot1-301 SUMO	NR3A LBD binder	H9c2 protect	AHR activator	NTR1 agonist	AI-2 QS modul
CCCc1ccc(OC(=O)c2cccs2)cc1	380	1	-4	1	1	-5
CS(=O)(=O)N(Cc1ccc(C(=O)NN=C2CCCCCC2)cc1)c1ccccc1	10	13*	6	9	-1	14
CN(C)S(=O)(=O)NC(=O)C1=C(N2CCCC2)COC1=O	-23	1	3	1	0	x
O=C1COc2ccc(C(=O)COC(=O)Cc3ccc(F)cc3)cc2N1	-25	1	-4	-1	0	-82*
COc1ccc(-c2nc3ncccc3o2)cc1NC(=O)c1ccco1	-12	1	31	76*	4	9
CCN1C(=O)C(CC(=O)Nc2ccc(F)cc2)N(Cc2ccc3c(c2)OCO3)C1=S (stereo unspecified)	-6	28*	-17	2	2	3
O=C(NC(=S)Nc1ccccc1Br)C1CC1	1	1	-5	25	1	-77*
CCOc1ccccc1Nc1nc(-c2sc(NC(=O)c3ccco3)nc2C)cs1	92	2	7	66*	0	17
CCN(C[C@H]1N[C@@](Cc2ccccc2)(C(=O)OC)[C@H]2C(=O)N(C)C(=O)[C@@H]12)S(=O)(=O)c1ccc(OC(F)(F)F)cc1	2	2	41	-2	-2	x
COc1ccccc1N1CCN(S(=O)(=O)CCNC(=O)CCc2ccccc2)CC1	x	x	4	x	x	x
Cc1ccc(C(=O)NCCCNC(=O)COc2ccc(C)c(C)c2)cn1	289*	1	-4	-1	0	-3
CCOc1ccc2nc(N/C(N)=N/C(=S)Nc3cccc(C)c3)nc(C)c2c1	0	23*	10	-1	11	22
NS(=O)(=O)c1cccc(NC(=O)COC(=O)Cc2n[nH]c(=O)c3ccccc23)c1	-10	-2	52*	5	1	x
NC(=S)n1[nH]c(-c2ccc([N+](=O)[O-])cc2)c(N=Nc2ccc(Cl)cc2)c1=O	x	28*	-23	x	x	x
O=C(COC(=O)c1ccc(S(=O)(=O)N2CCOCC2)cc1)Nc1ccccc1OC(F)F	3	4	8	0	2	x
CCOC(=O)C1=C(CCl)NC(=O)NC1c1ccc2c(c1)OCO2 (stereo unspecified)	12	0	-3	-2	2	6
CCN1CCN(C(=O)c2cc(COc3ccc(F)c(F)c3)on2)[C@@H](C)C1=O	x	x	-9	x	x	x
COc1c2c(cc3ccc(=O)oc13)CCO2	-7	1	4	0	0	5
CCN(CC(=O)Nc1ccc(NC(C)=O)cc1)C(=O)c1cc(-c2ccccc2Cl)nc2ccccc12	x	-22	25	x	x	x
Cc1c(Cl)c([N+](=O)[O-])nn1CCCC(=O)Nc1cc(Oc2ccccc2)cc([N+](=O)[O-])c1	-23	18*	-16	2	17	12
COc1cc2c(cc1NC(=O)C1CCCO1)oc1ccccc12 (stereo unspecified)	16	1	-6	15	3	2
O=C(Nc1ccccn1)c1ccc(Cl)s1	-6	1	-7	-2	0	17
COc1ccc(C)cc1N(CC(=O)NC1CCCC1)C(=O)Cn1nnc(-c2ccc(C)o2)n1	x	-2	8	x	-2	17
COc1ccccc1S(=O)(=O)Cc1ccc(C(=O)N2CCN(c3ccccn3)CC2)o1	-18	2	11	66*	2	x
C[C@H](CO)N1C[C@H](C)[C@H](CN(C)S(=O)(=O)c2ccc3ccccc3c2)OCc2cnnn2CCCC1=O	x	x	8	x	x	x
SMILES	Mot1-301 SUMO	NR3A LBD binder	H9c2 protect	AHR activator	NTR1 agonist	AI-2 QS modul
COCOCCn1cc(CN2CCS(=O)(=O)N(Cc3ccc(-c4ccncc4)cc3)C(CC(C)C)C2=O)nn1 (stereo unspecified)	x	x	30	x	x	x
CN(CC(=O)Nc1c(Cl)cccc1Cl)C(=O)CNC(=O)c1sc2ccccc2c1Cl	x	19*	-1	x	x	x
COc1ccc(OC)c(/C=N/NC(=O)c2cc3c(OC)cccc3[nH]2)c1	12	6	29	23	4	30
CCCCOc1ccc(N2C(=O)C(C)CNC2=S)cc1 (stereo unspecified)	x	-1	-2	x	x	x
Cc1ccc(NC(=O)C2OCCc3ccccc32)cc1Cl (stereo unspecified)	2	0	-10	2	0	1
OC(COCc1ccccc1)CN1CCN(c2ccccc2)CC1 (stereo unspecified)	8	2	-1	1	-3	3
Cc1[nH]n(-c2ccc([N+](=O)[O-])cc2)c(=O)c1C=NCCc1c[nH]c2ccccc12	-16	27*	-4	6	3	24
Cc1ccc(OCCCCn2ccnc2)c([N+](=O)[O-])c1	3	0	-7	61*	0	14
CC(=O)Nc1ccc(S(=O)(=O)NC2(C(F)(F)F)NC(=O)N(c3ccc(C)cc3)C2=O)cc1 (stereo unspecified)	-2	10*	0	1	0	26
CCOC(=O)C(CC(=O)Nc1nc(C(C)=O)c(C)s1)C(C)c1ccccc1 (stereo unspecified)	3	3	3	8	0	8
CCn1c(SCC(=O)Nc2ccccc2Br)nnc1-c1cnccn1	81	0	-2	5	-1	13
Cc1nnc2ccc(N3CCN(C(=O)c4ccccc4)CC3)nn12	-8	2	13	0	-1	11
C=CCNc1ncnc2c1ncn2[C@H]1CN(C2CCCC2)C[C@@H](CO)O1	x	x	-3	x	x	x
Cc1ccccc1NC(=O)CC(=O)Nc1ccccc1C	5	-4	-2	7	1	-1
COC(=O)c1nccnc1N	x	14*	10	x	x	x
CC(Nc1ccc(Cl)cc1)c1cc(Cl)ccc1O (stereo unspecified)	-14	-5	3	5	12	-13
CN1C/C(=C/c2cccnc2)C(=O)/C(=C/c2cccnc2)C1	-26	20*	1	-2	x	x
COC(=O)N/N=C/c1c(C)nn(-c2cccc(Cl)c2)c1Cl	x	1	2	-10	1	11
COc1ccc2c(c1)oc(=O)c1c3ccccc3[nH]c21	x	21*	-10	x	x	11
N#Cc1c(N)nc2c(c1N)CC(=O)N2c1ccc(Cl)cc1	13	-1	-6	89*	2	10
O=C(NCc1ccccc1Cl)c1ccc(S(=O)(=O)Nc2cccc(C(F)(F)F)c2)cc1	6	25*	-9	-1	5	50
CCn1c(=O)c2sccc2n2c(CCCC(=O)NCc3cccnc3)nnc12	-1	0	0	2	1	31
COc1ccc(/C=N/Nc2cc(OC)ncn2)cc1	7	-10	-18	1	x	29
